The values below come from the supplement of paper PMC7156485.

Each structure is given as a SMILES string. ± gives the standard deviation of the averaged measurements.

Holding throughout (details): concentration: 10 µM; 24 h
Test [1] relates to HCC1569. Kind of test: cell number relative to DMSO (% of DMSO); higher = more cells (less growth inhibition / toxicity). In a few lines: (§1)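 H1.0 nuclear intensity or cell number is expressed as percent of the plate control, with the median of replicates taken. HCC1569 and TDF cells were treated with compounds at 10 µM for 24 h at 37 °C, in triplicate, then fixed and immunostained for H1.0 with DAPI as a nuclear stain. HCC1569 values were smoothed to correct for positional effects.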

Test [2] relates to TDF. The test is described as above. The method in brief:
as §1

The subject of test [3] is TDF. Kind of test: H1.0 immunofluorescence intensity relative to DMSO (% of DMSO); higher = stronger H1.0 induction, active = 120 or more. The method in brief:
as §1

Test [4] deals with HCC1569. Kind of test: H1.0 immunofluorescence intensity relative to DMSO (% of DMSO); higher = stronger H1.0 induction, active = 140 or more. In a few lines: as §1
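For H1.0 immunofluorescence intensity relative to DMSO in this document: TDF is a line of transformed human dermal fibroblasts of mesenchymal origin.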
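For cell number relative to DMSO in this document: TDF denotes transformed human dermal fibroblasts of mesenchymal origin.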

With `Cl.O[C@H](c1cc(C(F)(F)F)nc2c(C(F)(F)F)cccc12)[C@@H]1CCCCN1`, the cell number with HCC1569 [1] turned out to be 52; in the test with TDF [2], 56.7. For the same compound, the values for the H1.0 immunofluorescence intensity in the test on TDF [3] and in the test with HCC1569 [4] were 131 (active) and 170 (active), respectively.
Taken in the same sequence, the figures for `CCCCCC(O)C=CC1C(O)CC(=O)C1CC=CCCCC(=O)O` (configuration not stated) [Prostaglandin E2] were 100 ± 2.4, 102 ± 6.3, 95.7 (inactive) and 100 (inactive).
Taken in the same sequence, the figures for `CCCC(=O)Oc1ccc2[nH]c(C(=O)c3cc4ccccc4[nH]3)cc2c1` [PDGF Receptor Tyrosine Kinase Inhibitor II] were 86.9, 92.3, 87.9 (inactive) and 165 (active).
Taken in the same sequence, the figures for `C[C@@H]([C@@H](O)c1ccc(O)cc1)N1CCC(O)(c2ccccc2)CC1` were 102, 91.1, 94.7 (inactive) and 105 (inactive).
As for `O=C(Nc1ccc(-c2cn[nH]c2)cc1)C1COc2ccccc2O1` (configuration not stated) [Rho Kinase Inhibitor V], the cell number in the test on HCC1569 [1] worked out at 107; in the test on TDF [2], 109. Besides, the H1.0 immunofluorescence intensity was 87.7 (inactive) in the test on TDF [3] and 101 (inactive) in the test with HCC1569 [4].
Taken in the same sequence, the figures for `C=CC(C)(O)CCC1C(C)(O)CCC2C(C)(C)CCCC21C` (configuration not stated) [Sclareol] were 105, 90.1, 105 (inactive) and 94.7 (inactive).
Taken in the same sequence, the figures for `CC(=O)OC1CCC2(C)C(C1)C(OC(C)=O)CC1C2CC2C3CN4CC(C)CCC4C(C)C3CCC21O` (configuration not stated) [Diacetylkorseveriline] were 101, 109, 96.2 (inactive) and 95.1 (inactive).
Taken in the same sequence, the figures for `COc1ccc2c(c1)CC[C@@H]1[C@@H]2CC[C@]2(C)[C@@H](NCCCCCCN3C(=O)C=CC3=O)CC[C@@H]12.O` were 97.6, 109, 99.9 (inactive) and 107 (inactive).
As for `O=C(Nc1ccc(N2CCOCC2)c(S(=O)(=O)Nc2ccccc2Cl)c1)c1ccncc1` [Chk2 Inhibitor], the cell number in the test with HCC1569 [1] was found to be 98.5; with TDF [2], 110. For the same compound, the H1.0 immunofluorescence intensity with TDF [3] was 87.3 (inactive); in the test with HCC1569 [4] it was 99.5 (inactive).
In the case of `C[N+](C)(C)CCO.[Br-]` [Choline bromide], the cell number in the test with HCC1569 [1] is 104; in the test with TDF [2], 108. For the same compound, the H1.0 immunofluorescence intensity in the test on TDF [3] was 96.9 (inactive); in the test with HCC1569 [4], 98 (inactive).
Taken in the same sequence, the figures for `CNCCCC12CCC(c3ccccc31)c1ccccc12.Cl` [Maprotiline hydrochloride] were 97.8, 102, 106 (inactive) and 99.1 (inactive).
`O=C1NC(=O)c2c1c1c3ccccc3[nH]c1n1cncc21` [Isogranulatimide]: the cell number was 87.7 in the test on HCC1569 [1] and 96.4 with TDF [2]. The H1.0 immunofluorescence intensity in the test with TDF [3] is 90 (inactive); in the test on HCC1569 [4], 134 (inactive).
Taken in the same sequence, the figures for `COc1cc2c(N3CCN(C(=O)Nc4ccc(OC(C)C)cc4)CC3)ncnc2cc1OCCCN1CCCCC1` [Tandutinib] were 101, 100, 97.9 (inactive) and 99.5 (inactive).
`C#C[C@@]1(OC(C)=O)CC[C@H]2[C@@H]3CCC4=CC(=O)CC[C@@H]4[C@H]3CC[C@@]21C` [(17beta)-17-ethynyl-3-oxoestr-4-en-17-yl acetate]: the cell number in the test with HCC1569 [1] stood at 90.4; in the test on TDF [2], 96.8. Also, the H1.0 immunofluorescence intensity in the test on TDF [3] is 95.5 (inactive); in the test with HCC1569 [4] it was 121 (inactive).
Take `Cc1cccc(-c2[nH]ncc2-c2ccc3ncccc3n2)n1`: the cell number with HCC1569 [1] amounted to 96.6; in the test on TDF [2], 95.3. Moreover, the figures for the H1.0 immunofluorescence intensity in the test with TDF [3] and in the test on HCC1569 [4] were 94.9 (inactive) and 92.8 (inactive), respectively.
Taken in the same sequence, the figures for `Cl.N[C@@H](CCC(=O)O)C(=O)O` [L-Glutamic acid hydrochloride] were 103, 114, 90.1 (inactive) and 91.5 (inactive).
For the compound `COc1ccc(CN(CCN(C)C)c2ccccn2)cc1.O=C(O)C=CC(=O)O` [Mepyramine maleate], the values for the cell number in the test on HCC1569 [1] and in the test on TDF [2] were 106 and 94.8, respectively. Besides, the results for the H1.0 immunofluorescence intensity in the test with TDF [3] and in the test on HCC1569 [4] were 92.3 (inactive) and 100 (inactive), respectively.
Taken in the same sequence, the figures for `CC(COc1ccccc1)N(CCCl)Cc1ccccc1.Cl` (configuration not stated) [Phenoxybenzamine hydrochloride] were 71.6, 69.5, 105 (inactive) and 107 (inactive).
Consider `CNCCNS(=O)(=O)c1cccc2cnccc12.Cl.Cl` [H-8 dihydrochloride], for which the values for the cell number in the test on HCC1569 [1] and with TDF [2] were 105 and 101, respectively. Further, the H1.0 immunofluorescence intensity in the test with TDF [3] is 91.8 (inactive); in the test on HCC1569 [4] it was 77.5 (inactive).
On to `Cn1sc(=O)n(Cc2ccccc2)c1=O` [GSK-3b Inhibitor I], for which the cell number was found to be 98.9 in the test on HCC1569 [1] and 102 in the test with TDF [2]. Further, the H1.0 immunofluorescence intensity with TDF [3] is 98.3 (inactive); in the test with HCC1569 [4] it was 134 (inactive).
Taken in the same sequence, the figures for `CC1(C)OC2CC3C4CC(F)C5=CC(=O)C=CC5(C)C4(F)C(O)CC3(C)C2(C(=O)CO)O1` (configuration not stated) [Fluocinolone acetonide] were 101, 96.3, 88.2 (inactive) and 124 (inactive).
For `COc1ccc(Nc2nc(N)nc(CN3CCCCC3)n2)cc1`, the cell number came to 102 in the test on HCC1569 [1] and 90.5 in the test with TDF [2]. The H1.0 immunofluorescence intensity in the test with TDF [3] is 96.9 (inactive); in the test with HCC1569 [4], 94.5 (inactive).
Taken in the same sequence, the figures for `CN1CCCCC1CCN1c2ccccc2Sc2ccc(S(C)=O)cc21.O=S(=O)(O)c1ccccc1` (configuration not stated) [Mesoridazine besylate] were 103, 111, 92.4 (inactive) and 109 (inactive).
